# Activity calls are given as the source filed them. Rule for the calls: active = hit-call score of the fitted dose curve at least 0.9, where 1 is the maximum; inactive = score below 0.9.
# How the values were obtained:
# [1] = ATG_GRE_CIS: Attagene CIS-FACTORIAL HepG2 Assay for human Glucocorticoid Response Elements (GRE) (AID 2282947); conditions: HepG2 GRE cis-reporter, Attagene multiplex mRNA; actives raise or lower the signal
# Method in brief: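 Transiently transfected HepG2 cells carrying GRE cis-reporter units (endogenous TF activity) dosed 24 h; reporter mRNA quantified by RT-PCR, 6-FAM labelling, HpaI digestion and capillary electrophoresis. Bidirectional fit versus DMSO baseline.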
# [2] = ATG_ISRE_CIS: Attagene CIS-FACTORIAL HepG2 Assay for human Interferon Regulatory Factor 1 (IRF1) binding to an Interferon-Stimulated Response Element (ISRE) (AID 2282948); conditions: HepG2 ISRE cis-reporter (Attagene), mRNA transcription readout; actives raise or lower the signal
# Method in brief: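 Cell-based cis-reporter assay; HepG2; 24 h exposure; reporter mRNA by RT-PCR plus capillary electrophoresis fluorescence; activity in either direction scored relative to DMSO.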
# [3] = ATG_M_32_CIS: Attagene CIS-FACTORIAL HepG2 Assay for M32 Transcription Factor (Internal Marker) (AID 2282949); conditions: HepG2 Attagene cis-factorial M32 reporter, mRNA; actives raise or lower the signal;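 note: background control marker of the multiplexed CIS panel rather than a real target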
# Method in brief: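 Fluorescent capillary electrophoresis peaks of HpaI-digested, FAM-labelled RT-PCR reporter products give the signal. Source: transiently transfected human liver HepG2 cells, 24 h after chemical dosing; bidirectional fitting against DMSO.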
# [4] = ATG_M_06_CIS: Attagene CIS-FACTORIAL HepG2 Assay for M06 Transcription Factor (Internal Marker) (AID 2282950); conditions: HepG2 Attagene CIS-FACTORIAL M06 internal marker reporter; actives raise or lower the signal
# Method in brief: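 HepG2 liver cells, 24 h exposure. Reporter transcripts from transfected cis-element constructs quantified by RT-PCR/capillary electrophoresis fluorescence. Bidirectional curve fit against DMSO.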
# [5] = molecular target: Hypoxia-inducible factor 1-alpha (Homo sapiens) (UniProt Q16665); assay: ATG_HIF1a_CIS: Attagene CIS-FACTORIAL HepG2 Assay for human Hypoxia Inducible Factor 1 (HIF1A) (AID 2282951); conditions: HepG2 Attagene cis-factorial HIF1a reporter transcription; actives raise or lower the signal
# Sequence of Hypoxia-inducible factor 1-alpha (Homo sapiens) (Q16665 whole entry, looked up): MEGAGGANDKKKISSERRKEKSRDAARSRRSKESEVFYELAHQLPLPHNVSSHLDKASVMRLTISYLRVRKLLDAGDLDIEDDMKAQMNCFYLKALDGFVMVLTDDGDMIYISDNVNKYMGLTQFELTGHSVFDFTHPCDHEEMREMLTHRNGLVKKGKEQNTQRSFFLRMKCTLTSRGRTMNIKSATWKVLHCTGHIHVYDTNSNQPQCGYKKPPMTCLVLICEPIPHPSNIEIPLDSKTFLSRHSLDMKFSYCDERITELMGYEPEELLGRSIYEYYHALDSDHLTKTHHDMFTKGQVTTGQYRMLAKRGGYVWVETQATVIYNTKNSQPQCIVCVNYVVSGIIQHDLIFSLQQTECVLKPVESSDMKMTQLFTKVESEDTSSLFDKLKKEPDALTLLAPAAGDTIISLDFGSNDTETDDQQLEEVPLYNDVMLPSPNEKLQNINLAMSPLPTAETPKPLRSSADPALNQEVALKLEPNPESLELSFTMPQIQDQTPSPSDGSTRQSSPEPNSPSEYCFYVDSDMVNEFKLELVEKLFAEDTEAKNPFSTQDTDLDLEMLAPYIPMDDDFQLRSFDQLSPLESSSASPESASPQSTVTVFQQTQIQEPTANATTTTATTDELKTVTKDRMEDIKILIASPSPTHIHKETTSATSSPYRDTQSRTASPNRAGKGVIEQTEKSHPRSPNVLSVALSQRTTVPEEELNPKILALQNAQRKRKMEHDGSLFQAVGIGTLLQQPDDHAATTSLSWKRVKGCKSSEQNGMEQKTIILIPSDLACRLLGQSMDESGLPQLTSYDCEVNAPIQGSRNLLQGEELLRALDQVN
# Method in brief: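 After 24 h chemical exposure of reporter-transfected HepG2 cells, reporter cDNA was PCR-amplified, labelled by 6-FAM primer extension (2 min 95 C, 20 s 68 C, 10 min 72 C), HpaI-cut (2 h, 37 C) and analysed by CE.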
# [6] = molecular target: Hepatocyte nuclear factor 6 (Homo sapiens) (UniProt Q9UBC0); assay: ATG_HNF6_CIS: Attagene CIS-FACTORIAL HepG2 Assay for human Hepatocyte Nuclear Factor 6 (HNF6) (AID 2282952); conditions: HepG2 Attagene cis-factorial HNF6 reporter transcription; actives raise or lower the signal
# Sequence of Hepatocyte nuclear factor 6 (Homo sapiens) (Q9UBC0 whole entry, looked up): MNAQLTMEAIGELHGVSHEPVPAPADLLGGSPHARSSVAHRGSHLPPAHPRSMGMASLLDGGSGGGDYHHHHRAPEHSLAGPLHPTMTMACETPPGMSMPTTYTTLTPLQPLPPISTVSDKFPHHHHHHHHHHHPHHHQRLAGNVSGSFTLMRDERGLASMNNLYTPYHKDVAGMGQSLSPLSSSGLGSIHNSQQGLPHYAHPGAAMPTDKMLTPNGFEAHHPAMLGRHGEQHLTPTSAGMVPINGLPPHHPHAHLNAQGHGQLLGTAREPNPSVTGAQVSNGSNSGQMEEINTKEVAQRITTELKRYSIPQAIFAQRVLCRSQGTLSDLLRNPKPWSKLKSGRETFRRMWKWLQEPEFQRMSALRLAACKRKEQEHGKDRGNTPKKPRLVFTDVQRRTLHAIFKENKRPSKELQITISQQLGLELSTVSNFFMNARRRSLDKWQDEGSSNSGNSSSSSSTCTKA
# Method in brief: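 Multiplexed mRNA reporter assay in transfected HepG2; 24 h dosing; RT-PCR plus capillary electrophoresis fluorescence; DMSO-referenced bidirectional curve fitting.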
# [7] = molecular target: Heat shock factor protein 1 (Homo sapiens) (UniProt Q00613); assay: ATG_HSE_CIS: Attagene CIS-FACTORIAL HepG2 Assay for human Heat Shock Transcription Factor 1 (HSE) (AID 2282953); conditions: HepG2 HSE cis-reporter, Attagene RNA transcription; actives raise or lower the signal
# Sequence of Heat shock factor protein 1 (Homo sapiens) (Q00613 whole entry, looked up, the tested form may be a part): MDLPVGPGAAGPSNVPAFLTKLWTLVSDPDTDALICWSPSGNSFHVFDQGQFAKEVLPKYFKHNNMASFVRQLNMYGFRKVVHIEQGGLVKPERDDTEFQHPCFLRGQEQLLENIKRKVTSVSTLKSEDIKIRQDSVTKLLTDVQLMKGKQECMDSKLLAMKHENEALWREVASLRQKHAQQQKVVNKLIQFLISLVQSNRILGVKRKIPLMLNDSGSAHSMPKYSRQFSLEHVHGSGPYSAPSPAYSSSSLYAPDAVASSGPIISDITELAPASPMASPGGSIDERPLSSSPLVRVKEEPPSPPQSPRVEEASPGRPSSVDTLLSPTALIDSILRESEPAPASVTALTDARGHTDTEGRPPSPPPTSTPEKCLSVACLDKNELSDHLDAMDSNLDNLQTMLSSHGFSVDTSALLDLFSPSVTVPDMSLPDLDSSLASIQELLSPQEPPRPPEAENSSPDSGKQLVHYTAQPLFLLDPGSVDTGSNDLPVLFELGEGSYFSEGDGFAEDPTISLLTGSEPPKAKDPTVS
# Method in brief: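 Endogenous transcription factor activity captured via cis-promoter reporter units transfected into HepG2; treatment lasted 24 h. Fluorescence intensity of reporter fragments analysed with bidirectional curve fitting, DMSO baseline.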
# [8] = ATG_MRE_CIS: Attagene CIS-FACTORIAL HepG2 Assay for human Metal Responsive Element (MRE) (AID 2282954); conditions: HepG2 MRE cis-reporter transcription, Attagene multiplex; actives raise or lower the signal
# Method in brief: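 HepG2 cells transiently transfected with cis-element-driven reporter units; mRNA measured 24 h after dosing. Reporter transcripts quantified by RT-PCR, FAM labelling, HpaI digestion and capillary electrophoresis; bidirectional fit versus DMSO.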
# [9] = molecular target: Paired box protein Pax-6 (Homo sapiens) (UniProt P26367); assay: ATG_Pax6_CIS: Attagene CIS-FACTORIAL HepG2 Assay for human Paired Box 6 (PAX6) (AID 2282956); conditions: HepG2 CIS-FACTORIAL PAX6 reporter transcription, RNA readout; actives raise or lower the signal
# Sequence of Paired box protein Pax-6 (Homo sapiens) (P26367 whole entry, looked up): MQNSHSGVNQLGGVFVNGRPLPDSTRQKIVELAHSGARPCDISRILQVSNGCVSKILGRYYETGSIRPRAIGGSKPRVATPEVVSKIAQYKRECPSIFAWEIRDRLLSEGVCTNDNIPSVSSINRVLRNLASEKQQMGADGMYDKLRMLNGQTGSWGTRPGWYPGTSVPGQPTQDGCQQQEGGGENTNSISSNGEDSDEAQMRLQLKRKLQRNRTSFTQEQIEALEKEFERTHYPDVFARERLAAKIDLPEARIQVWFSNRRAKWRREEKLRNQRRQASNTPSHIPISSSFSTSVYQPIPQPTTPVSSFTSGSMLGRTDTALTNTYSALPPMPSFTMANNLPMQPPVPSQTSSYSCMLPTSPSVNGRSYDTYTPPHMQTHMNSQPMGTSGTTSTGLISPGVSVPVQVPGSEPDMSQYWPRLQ
# Method in brief: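 Multiplexed cis-reporter HepG2 system; 24 h treatment; reporter mRNA read by RT-PCR/CE fluorescence; bidirectional fit vs DMSO.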
# [10] = ATG_PXRE_CIS: Attagene CIS-FACTORIAL HepG2 Assay for human Pregnane X Receptor Element (PXRE) (AID 2282957); conditions: HepG2 Attagene CIS-FACTORIAL PXRE reporter, mRNA; actives raise or lower the signal
# Method in brief: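 Cells: HepG2, transiently transfected reporter units under cis promoter control. Exposure: 24 h. Detection: reporter mRNA via RT-PCR/CE fluorescence; bidirectional fitting, DMSO-referenced.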
# [11] = ATG_PPRE_CIS: Attagene CIS-FACTORIAL HepG2 Assay for human Peroxisome Proliferator-activated Response Element (PPRE) (AID 2282958); conditions: HepG2 PPRE cis-element reporter, Attagene transcription factor profiling; actives raise or lower the signal
# Method in brief: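 PPRE activity in HepG2: transient cis-reporter transfection, 24 h compound incubation, reporter mRNA by RT-PCR and CE fluorescence; gain/loss fitted against DMSO.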
# [12] = ATG_Sox_CIS: Attagene CIS-FACTORIAL HepG2 Assay for human SRY-box transcription factor (SOX) (AID 2282960); conditions: HepG2 Attagene cis-factorial SOX reporter, mRNA; actives raise or lower the signal
# Method in brief: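 HepG2, cis reporter units, 24 h exposure. Reporter mRNA: RT-PCR → FAM labelling → HpaI → CE fluorescence. Bidirectional fit vs DMSO.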
# [13] = molecular target: Transcription factor Sp1 (Homo sapiens) (UniProt P08047); assay: ATG_Sp1_CIS: Attagene CIS-FACTORIAL HepG2 Assay for human Specificity Protein 1 (Sp1) (AID 2282961); conditions: HepG2 Sp1 cis-reporter transcription, actives raise or lower the signal
# Sequence of Transcription factor Sp1 (Homo sapiens) (P08047 whole entry, looked up, the tested form may be a part): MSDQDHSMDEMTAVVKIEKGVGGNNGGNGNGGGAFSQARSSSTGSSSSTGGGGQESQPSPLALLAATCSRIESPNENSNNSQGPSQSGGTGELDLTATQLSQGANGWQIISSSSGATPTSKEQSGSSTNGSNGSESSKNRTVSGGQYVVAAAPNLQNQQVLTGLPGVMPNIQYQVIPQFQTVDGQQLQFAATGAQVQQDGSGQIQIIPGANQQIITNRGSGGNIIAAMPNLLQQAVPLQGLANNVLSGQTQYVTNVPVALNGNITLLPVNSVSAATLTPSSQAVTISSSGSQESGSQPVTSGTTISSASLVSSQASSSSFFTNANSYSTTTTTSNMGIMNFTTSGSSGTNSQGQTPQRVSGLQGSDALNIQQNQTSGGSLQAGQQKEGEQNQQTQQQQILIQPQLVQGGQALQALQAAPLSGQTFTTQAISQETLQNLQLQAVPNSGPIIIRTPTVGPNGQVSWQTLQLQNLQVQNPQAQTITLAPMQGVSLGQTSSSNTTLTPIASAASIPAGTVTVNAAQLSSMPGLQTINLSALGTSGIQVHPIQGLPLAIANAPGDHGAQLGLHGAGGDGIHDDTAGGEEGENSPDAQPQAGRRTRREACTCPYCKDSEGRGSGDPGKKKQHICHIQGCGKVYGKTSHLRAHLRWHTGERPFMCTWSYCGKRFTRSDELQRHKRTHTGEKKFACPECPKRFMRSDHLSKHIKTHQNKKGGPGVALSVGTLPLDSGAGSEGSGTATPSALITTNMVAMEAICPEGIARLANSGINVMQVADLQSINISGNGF
# Method in brief: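 Liver-derived HepG2 cells, cis-element reporter library, 24 h treatment; RNA isolated, cDNA amplified with reporter-specific primers, FAM-labeled fragments sized on capillary analyzer. DMSO baseline, bidirectional curve fit.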
# [14] = ATG_SREBP_CIS: Attagene CIS-FACTORIAL HepG2 Assay for human Sterol Regulatory Element Binding (SREBP) (AID 2282962); conditions: HepG2 Attagene cis-factorial SREBP reporter, mRNA; actives raise or lower the signal
# Method in brief: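 mRNA induction of transfected cis-promoter reporters in HepG2 cells, 24 h post-dose. Detection: RT-PCR with 6-FAM-labelled products, HpaI digest, capillary electrophoresis. DMSO served as negative control and baseline.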
# [15] = molecular target: Signal transducer and activator of transcription 3 (Homo sapiens) (UniProt P40763); assay: ATG_STAT3_CIS: Attagene CIS-FACTORIAL HepG2 Assay for human Signal Transducer and Activator of Transcription 3 (STAT3) (AID 2282963); conditions: HepG2, Attagene cis-factorial STAT3 reporter transcription; actives raise or lower the signal
# Sequence of Signal transducer and activator of transcription 3 (Homo sapiens) (P40763 whole entry, looked up): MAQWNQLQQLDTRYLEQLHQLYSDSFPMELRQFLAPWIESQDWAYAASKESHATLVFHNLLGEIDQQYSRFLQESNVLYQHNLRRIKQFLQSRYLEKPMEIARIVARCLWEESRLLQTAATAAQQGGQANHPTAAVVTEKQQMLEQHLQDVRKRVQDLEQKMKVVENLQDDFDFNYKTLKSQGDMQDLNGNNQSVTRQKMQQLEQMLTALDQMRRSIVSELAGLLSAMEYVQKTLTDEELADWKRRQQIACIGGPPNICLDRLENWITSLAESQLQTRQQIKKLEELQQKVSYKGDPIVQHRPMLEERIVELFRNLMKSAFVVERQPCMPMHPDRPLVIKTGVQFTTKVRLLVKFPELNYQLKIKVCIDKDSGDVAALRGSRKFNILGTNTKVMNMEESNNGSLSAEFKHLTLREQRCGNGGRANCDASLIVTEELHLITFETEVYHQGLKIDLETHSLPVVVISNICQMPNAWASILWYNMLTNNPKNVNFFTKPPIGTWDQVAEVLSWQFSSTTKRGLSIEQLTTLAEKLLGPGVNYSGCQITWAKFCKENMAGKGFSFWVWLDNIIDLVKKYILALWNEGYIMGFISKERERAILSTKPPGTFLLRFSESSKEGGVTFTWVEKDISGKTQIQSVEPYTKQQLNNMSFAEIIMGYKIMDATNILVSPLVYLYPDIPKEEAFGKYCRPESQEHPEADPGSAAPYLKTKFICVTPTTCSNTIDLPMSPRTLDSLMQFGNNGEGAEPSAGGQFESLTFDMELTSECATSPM
# Method in brief: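 HepG2 cells transiently transfected with multiple cis-element-driven reporter units report endogenous transcription factor activity. After 24 h compound exposure, reporter mRNA is measured by RT-PCR, 6-FAM labelling, HpaI digestion and capillary electrophoresis. Fitted bidirectionally versus DMSO.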
# [16] = ATG_TA_CIS: Attagene CIS-FACTORIAL HepG2 Assay for human TA Basal Promoter (AID 2282964); conditions: HepG2 Attagene CIS-factorial TA basal promoter reporter; actives raise or lower the signal
# Method in brief: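 Fluorescence from labelled RT-PCR reporter fragments, separated by capillary electrophoresis, gives the signal. Cells: HepG2 transiently carrying multiple reporter units, 24 h chemical dosing. Gain or loss relative to DMSO.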
# [17] = ATG_TCF_b_cat_CIS: Attagene CIS-FACTORIAL HepG2 Assay for human T-Cell-Factor with beta-catenin (TCF/b-cat) (AID 2282965); conditions: HepG2 TCF/beta-catenin cis-reporter transcription, actives raise or lower the signal
# Method in brief: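 Cells of the HepG2 line carry transiently transfected reporter units whose promoters respond to endogenous factors. Twenty-four hours post-dosing, reporter mRNA induction is measured by fluorescent RT-PCR and capillary electrophoresis, with DMSO as baseline.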
# [18] = ATG_PBREM_CIS: Attagene CIS-FACTORIAL HepG2 Assay for human Phenobarbital-responsive Enhancer Module (PBREM) (AID 2282955); conditions: HepG2 PBREM cis-reporter, Attagene multiplexed transcription; actives raise or lower the signal
# Method in brief: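 Measures endogenous factor action on a phenobarbital-responsive enhancer module. HepG2 transiently carrying cis reporters, 24 h treatment, mRNA read-out by RT-PCR plus capillary electrophoresis.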
# [19] = ATG_RORE_CIS: Attagene CIS-FACTORIAL HepG2 Assay for human RAR-related Orphan Receptor Element (RORE) (AID 2282959); conditions: HepG2 Attagene cis-factorial RORE reporter, mRNA; actives raise or lower the signal
# Method in brief: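 A 24-hour exposure of transfected HepG2 hepatoma cells precedes RNA isolation and reporter RT-PCR. Labeled products are digested with HpaI and resolved by capillary electrophoresis, with gain or loss of signal scored relative to DMSO.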
# [20] = ATG_TAL_CIS: Attagene CIS-FACTORIAL HepG2 Assay for human TAL Basal Promoter (AID 2282966); conditions: HepG2 Attagene cis-factorial TAL promoter reporter; actives raise or lower the signal;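 note: background control endpoint measuring basal TAL promoter reporter mRNA not a specific factor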
# Method in brief: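 RT-PCR plus capillary electrophoresis quantifies reporter mRNA induction in transiently transfected HepG2 cells after 24 h chemical treatment. DMSO serves as negative control and baseline for bidirectional fitting.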
smiles,measurement,setting,value
ClC1(Cl)C2(Cl)C3(Cl)C4(Cl)C(Cl)(Cl)C5(Cl)C3(Cl)C1(Cl)C5(Cl)C24Cl (centres undefined),outcome,[1],inactive
same,outcome,[2],inactive
same,outcome,[3],inactive
same,outcome,[4],inactive
same,outcome,[5],inactive
same,outcome,[6],inactive
same,outcome,[7],inactive
same,outcome,[8],inactive
same,outcome,[9],inactive
same,AC50,[10],0.365 µM (active)
same,outcome,[11],inactive
same,outcome,[12],inactive
same,outcome,[13],inactive
same,outcome,[14],inactive
same,outcome,[15],inactive
same,outcome,[16],inactive
same,outcome,[17],inactive
ClCC(Cl)CCl,outcome,[1],inactive
same,outcome,[2],inactive
same,outcome,[3],inactive
same,outcome,[4],inactive
same,outcome,[5],inactive
same,outcome,[6],inactive
same,outcome,[7],inactive
same,outcome,[8],inactive
same,outcome,[18],inactive
same,outcome,[9],inactive
same,outcome,[10],inactive
same,outcome,[19],inactive
same,outcome,[12],inactive
same,outcome,[13],inactive
same,outcome,[14],inactive
same,outcome,[15],inactive
same,outcome,[16],inactive
same,outcome,[17],inactive
Cl/C=C/Cl,outcome,[1],inactive
same,outcome,[2],inactive
same,outcome,[3],inactive
same,outcome,[4],inactive
same,outcome,[5],inactive
same,outcome,[6],inactive
same,outcome,[7],inactive
same,outcome,[8],inactive
same,outcome,[9],inactive
same,outcome,[10],inactive
same,outcome,[19],inactive
same,outcome,[12],inactive
same,outcome,[13],inactive
same,outcome,[14],inactive
same,outcome,[15],inactive
same,outcome,[16],inactive
same,outcome,[17],inactive
same,outcome,[20],inactive
COP(=S)(OC)Oc1ccc(Sc2ccc(OP(=S)(OC)OC)cc2)cc1,outcome,[2],inactive
same,outcome,[3],inactive
same,outcome,[4],inactive
same,AC50,[5],39.3 µM (active)
same,outcome,[6],inactive
same,AC50,[7],27 µM (active)
same,AC50,[8],57.7 µM (active)
same,AC50,[18],8.08 µM (active)
same,AC50,[9],49.2 µM (active)
same,AC50,[10],2.83 µM (active)
same,outcome,[11],inactive
same,AC50,[19],37.2 µM (active)
same,outcome,[12],inactive
same,outcome,[13],inactive
same,outcome,[14],inactive
same,outcome,[15],inactive
same,outcome,[16],inactive
same,outcome,[17],inactive
same,AC50,[20],57.7 µM (active)
NC(=O)O,outcome,[2],inactive
same,outcome,[3],inactive
same,outcome,[4],inactive
same,outcome,[5],inactive
same,outcome,[6],inactive
same,outcome,[7],inactive
same,outcome,[8],inactive
same,outcome,[18],inactive
same,outcome,[9],inactive
same,outcome,[10],inactive
same,outcome,[12],inactive
same,outcome,[13],inactive
same,outcome,[14],inactive
same,outcome,[15],inactive
same,outcome,[16],inactive
same,outcome,[17],inactive
same,outcome,[20],inactive
C=C(C)C#N,outcome,[2],inactive
same,outcome,[3],inactive
same,outcome,[4],inactive
same,outcome,[5],inactive
same,outcome,[7],inactive
same,outcome,[8],inactive
same,outcome,[18],inactive
same,outcome,[9],inactive
same,outcome,[10],inactive
same,outcome,[19],inactive
same,outcome,[12],inactive
same,outcome,[13],inactive
same,outcome,[14],inactive
same,outcome,[15],inactive
same,outcome,[16],inactive
same,outcome,[17],inactive
same,outcome,[20],inactive
Nc1cccc(Cl)c1,outcome,[2],inactive
same,outcome,[3],inactive
same,outcome,[4],inactive
same,outcome,[5],inactive
same,outcome,[6],inactive
same,outcome,[8],inactive
same,outcome,[18],inactive
same,outcome,[9],inactive
same,outcome,[10],inactive
same,outcome,[11],inactive
same,outcome,[19],inactive
same,outcome,[12],inactive
same,outcome,[13],inactive
same,outcome,[14],inactive
same,outcome,[15],inactive
same,outcome,[16],inactive
same,outcome,[17],inactive
same,outcome,[20],inactive

# Reference: PubChem BioAssay (EPA / NIEHS)
